# Compounds with a hit are over-represented: about 7.7% of the library has one in this group of screens.
# Giardia FBPA inh: qHTS Assay for Inhibitors of Fructose-1,6-bisphosphate Aldolase from Giardia Lamblia | A8B2U2 | Potency, µM (highest dose often 59.6 µM), without a hit: top-dose activity, negative = inhibition, most hits filed as inhibitors | 290,000 compounds, 0.71% hits | purified Giardia FBPA | AID 2451, 2010; also: potency is read from the fitted curve at half-maximal effect; nearly all actives have a fitted effect of over 55% in size
# Target sequence (A8B2U2 whole entry, looked up): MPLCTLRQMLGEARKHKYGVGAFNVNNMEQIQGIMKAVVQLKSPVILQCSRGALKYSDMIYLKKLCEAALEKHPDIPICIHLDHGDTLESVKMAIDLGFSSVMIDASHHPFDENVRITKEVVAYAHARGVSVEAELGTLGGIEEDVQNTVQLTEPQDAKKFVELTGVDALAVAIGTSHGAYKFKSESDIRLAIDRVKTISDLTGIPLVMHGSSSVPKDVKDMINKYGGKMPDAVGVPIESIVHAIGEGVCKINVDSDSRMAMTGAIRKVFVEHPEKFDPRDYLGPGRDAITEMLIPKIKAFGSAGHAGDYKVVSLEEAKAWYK
#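 Giardia FBPA (40 nM reagent) was preincubated 10 min at RT with compound (up to 57.5 uM final), then substrate plus GAPDH/TPI/NAD/arsenate coupling system with diaphorase/resazurin was added; resorufin fluorescence (525/598 nm) was read after 20 min.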
# Sm TGR inh: qHTS Assay for the Inhibitors of Schistosoma Mansoni Peroxiredoxins | purified TGR, DTNB reduction, TNB absorbance 405 nm | Potency, µM (top dose mostly 114 µM), inactives show at the highest dose activity change, negative = inhibition, usual class: inhibitors | 360,000 compounds, 3% hits; also: potency is read from the fitted curve at half-maximal effect; nearly all actives have a fitted effect of over 60% in size
#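 First, TGR (20 nM dispensed) and NADPH were mixed with compound. Second, a 15 min room-temperature incubation followed. Third, further NADPH and then DTNB were added to start the reaction. Finally, TNB absorbance was monitored kinetically.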
# FMDV inh: High Throughput Screening for Foot and Mouth Disease Virus Antivirals. AID 1159524, 2015. Potency, µM (series often up to 57.9 µM), without a hit: at the top dose activity change, negative = inhibition, hits mostly inhibitors. FMDV antiviral cell-based qHTS. 410,000 compounds, 1.2% hits; calls by dose curve; tested in HEK293T cells; also: read-out not given here; potency is read from the fitted curve at half-maximal effect; nearly all actives have a fitted effect of over 45% in size
# RE007 growth inh: qHTS Assay for Inhibitors of the HIV-1 protein Vpr. Potency, µM (series often up to 92.2 µM), for inactives: at the top dose activity change, negative = less growth, most hits filed as inhibitors. 360,000 compounds, 0.21% hits. S. pombe RE007 Vpr strain, BacTiter-Glo ATP luminescence, 24 h. AID 651644, 2012; active = well fitted falling curve with a large enough effect; inconclusive = small, poorly fitted or top-dose-only effect; inactive = no such curve, though single readings can be large or run the other way; also: potency is read from the fitted curve at half-maximal effect; nearly all actives have a fitted effect of over 50% in size
#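 Fission yeast RE007 carrying one integrated HIV-1 vpr copy, seeded at OD 0.01 in PMG+AL medium with 23 nL pinned compound. Grown 24 h at 30 degrees; viability read by BacTiter-Glo luminescence after 5 min.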
# TbPYK inhibitor: qHTS of Trypanosoma Brucei Inhibitors | pyruvate kinase (Trypanosoma brucei), Q57TT1 | TbPYK enzyme, Kinase-Glo Plus ATP luminescence, 45 min | Potency, µM (series often up to 76.8 µM), for inactives: top-dose activity, negative = inhibition, most hits filed as inhibitors | 410,000 compounds, 0.12% hits; also: potency is read from the fitted curve at half-maximal effect; nearly all actives have a fitted effect of over 50% in size
#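 In this concentration-response screen, enzyme-free wells defined baseline while DMSO plates tracked drift. Each reaction combined TbPYK, substrate, compound and 130 uM ADP for 45 min at room temperature. Kinase-Glo Plus luminescence gave the signal.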
# HCMV antiviral: qHTS Assay for inhibitors of the human cytomegalovirus (HCMV) | 410,000 compounds, 4.5% hits | HFF cells, HCMV-luciferase reporter, 72 h; hits give low values | activity change, negative = inhibition, % at 57.5 µM; in the data active = activity change below about -60%; inconclusive = no clear call, values can overlap the other calls; inactive = above about -39%
#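 Human foreskin fibroblasts infected with luciferase-reporter HCMV at MOI 1 PFU/cell, compounds at two doses. Luciferase measured 72 h post infection; normalized to buffer-only basal and Salinomycin (10uM) controls.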
# * marks the source's active call; other numbers are inactive results; ? = inconclusive; nt = not tested or not shown; ! = not active in a repeat; [ ] = dose if it differs, or a comment. Unless noted, calls follow the shape of the dose curve; as a rule, active = well fitted curve in the direction sought with a large enough effect; inconclusive = small, poorly fitted or top-dose-only effect, or another doubt; inactive = no such curve, though single readings can be large; an effect the other way counts as inactive or inconclusive. % is scaled to controls: 0 for no effect and ±100 for the full control effect.
SMILES,Giardia FBPA inh,Sm TGR inh,FMDV inh,RE007 growth inh,TbPYK inhibitor,HCMV antiviral
O=C(/C=C/c1cc(Br)ccc1O)c1ccco1,-4.5%,14.1µM*,?,?,-23.3%,-78.7*
S=C(NCC1CCCO1)N1CCN(c2ccccc2)CC1 (stereo not given),5.7%,-2.2%,13.1%,5.2%,2.5%,-31.2
O=C(CN1C(=O)CCC1=O)Nc1nc(-c2ccc3ccccc3c2)cs1,-7.3%,-4.9%,44.1%,5.5%,-3.4%,?
O=C(C=Cc1ccc(O)c(O)c1)NCC(=O)NC(Cc1ccccc1)C(=O)O (stereo not given),nt,nt,nt,nt,nt,-1.5
CCCCOc1ccccc1C1CC(=O)Nc2ccc3ccccc3c21 (stereo not given),nt,7.4%,-21.2%,nt,0.0%,-91.6*
COc1ccc(CNC(=O)c2ccc3c(c2)N(Cc2cccc(Cl)c2)C(=O)c2ccccc2S3)c(OC)c1,nt,4.6%,-12.5%,nt,7.1%,-31.3
O=C(Nc1ccccc1)c1cccc(C(F)(F)F)c1,0.5%,-1.8%,5.7%,-0.7%,26.3%,-34.4
COc1ccccc1CNc1ncnc2ccc(-c3cccnc3)cc12,0.4%,nt,-2.5%,nt,nt,nt
O=C(NCc1ccc(F)cc1F)Nc1cnccc1C(F)(F)F,1.0%,-0.9%,-12.3%,5.3%,-1.0%,-67.9*
O=C(c1cccnc1)C1CCCN(Cc2ccc3c(c2)CN(C(=O)c2cccc(Cl)c2)CCO3)C1 (stereo not given),nt,nt,-27.4%,nt,nt,nt
Cc1ccc(C(=O)CCNc2ccc(Br)cc2)o1,2.3%,?,21.3%,-28.7%,1.3%,2.1
C#CCCCO/N=C1/C[C@@H](O)[C@@H](O)[C@@H]2[C@@H]3C(=O)N(C4CCCCC4)C(=O)[C@H]3CC[C@@H]12,2.7%[12.9 µM],nt,nt,nt,nt,nt
CCc1ccc(NC(=O)c2ccc3c(c2)N(Cc2ccc(C)cc2)CCS3)cc1,nt,1.3%,57.5%,nt,0.2%,51.6
C=C(C)CNC(=S)N/N=C/c1ccc(N2CCOCC2)cc1,-8.6%,-15.5%,-17.4%,11.6%,0.5%,-78.2*
O=C(COc1cccc2ccccc12)N/N=C/c1ccccc1OCc1ccc(C(=O)O)cc1,-27.9%,1.3%,-18.7%,12.4%,-0.4%,-38.4
CCC(OC(=O)CN1C(=O)C(=O)c2ccccc21)C(=O)Nc1ccccc1OC (stereo not given),-11.4%,2.0%,-14.8%,-11.0%,-2.2%,-62.6*
Cc1cc(C(=O)CCl)c(C)n1CCc1ccc(F)cc1,-4.6%,2.51µM*,28.2µM*,19.2%,-10.9%,-83.5*
COc1ccc(C)cc1NC(=O)CSc1ncc2c(n1)-c1ccc(Cl)cc1N(Cc1ccccc1)S2(=O)=O,nt,-17.6%,-12.9%,nt,-10.2%,10.9
COc1ccccc1CNc1cc(-c2ccccc2)nc2nncn12,nt,35.5µM*,-15.9%,nt,0.2%,-87.1*
COc1ccc(NC(=O)c2ccco2)cc1NC(=O)C(C)Oc1ccc(Cl)cc1Cl (stereo not given),nt,4.2%,?,nt,1.3%,-80.1*
CCc1sc(C(=O)Nc2nc(-c3ccccn3)cs2)cc1C,nt,nt,11.6%,?,-7.6%,nt
CCN1CCN(C(c2ccc(F)cc2)c2c(O)cc(C)n(CCOC)c2=O)CC1 (stereo not given),nt,4.47µM*,-15.1%,nt,-7.3%,-4.5
N#Cc1c(N2CCN(C(=O)c3ccco3)CC2)nc(-c2ccccc2)c2c1CCCC2,-0.2%,0.6%,?,2.9%,4.2%,-77.8*
COc1ncccc1-c1nnn(-c2ccc(Cl)nc2)n1,-2.6%,25.1µM*,78.4%,-3.6%,-6.4%,99.5
C=C(C)Cc1c(C)c(C#N)c2[nH]c3ccccc3n2c1=O,?,-12.6%,?,-2.0%,-9.3%,-66.0*
SMILES,Giardia FBPA inh,Sm TGR inh,FMDV inh,RE007 growth inh,TbPYK inhibitor,HCMV antiviral
COc1cccc(N2CCN(C(=O)C3CCC(CNS(=O)(=O)c4ccc(Br)s4)CC3)CC2)c1 (stereo not given),nt,-1.3%,17.8µM*,nt,-5.5%,-15.2
CC1CCN(S(=O)(=O)c2ccc3c(c2)C(=NO)c2cc(S(=O)(=O)N4CCC(C)CC4)ccc2-3)CC1,10.0%,9.8%,?,13.0%,1.1%,-98.7*
Oc1ccc(O)c(/C(=N/Nc2ccccc2)c2ccccc2)c1,-11.2%,6.31µM*,nt,nt,nt,nt
CC(=O)c1ccc(OC2C=CC(C#Cc3ccc(Br)cc3)OC2CO)cc1 (stereo not given),-4.0%[12.9 µM],nt,nt,nt,nt,nt
COc1ccc(CCN(Cc2cc3ccc(C)cc3n3nnnc23)C(C)=O)cc1OC,-0.1%,0.0%,-18.1%,1.2%,-8.8%,-100.2*
CCC(/C=C1\Sc2ccc(OC)cc2N1CCO)=C\c1sc2ccc(OC)cc2[n+]1CCO,?,11.2µM*,17.8µM*,?,?,-97.7*
COc1cc(C)cc(C(=O)C=Cc2ccccc2)c1O,nt,nt,31.6µM*,?,-0.6%,37.0
Cc1ccc2sc(N3CCN(C(=O)C4COc5ccccc5O4)CC3)nc2c1C (stereo not given),nt,-0.9%,-18.7%,nt,0.2%,5.0
C#CCn1c(=O)c2c(nc(/C=C/c3cccc(OC)c3)n2C)n(CCCO)c1=O,0.2%,nt,nt,nt,nt,nt
CN(C(=O)c1cccc(NC(=O)Cc2ccc(NC(=O)C3CCCN(C(=O)CCc4ccccc4)C3)cc2)c1)C1CCC1 (stereo not given),nt,nt,17.8µM*,-1.3%,-5.4%,-32.2
COc1cc(C(=O)Nc2ccncc2)cc(OC)c1OC,1.6%,-8.2%,nt,-3.3%,0.0%,20.3
COc1ccc(C(c2c(O)cc(C)oc2=O)c2c(O)cc(C)oc2=O)cc1,-5.9%,?,-17.7%,-5.6%,-3.2%,-9.1
CC(NC(=O)C(=O)Nc1c2c(nn1-c1ccc(F)cc1)CSC2)c1ccccc1 (stereo not given),nt,-1.0%,-8.7%,nt,1.6%,-15.8
COc1ccc(N2C(=O)CCSC23C(=O)N(Cc2ccc(F)cc2)c2ccccc23)cc1Cl (stereo not given),nt,13.3%,0.0%,nt,-3.4%[15.4 µM],0.0
COC(=O)NCc1c(C)nn(-c2ccccc2)c1-n1cccc1,nt,-0.5%,-5.9%,nt,-6.2%,-30.8
CC(NC(=O)Nc1ccc([N+](=O)[O-])cc1)C(c1ccccc1)N1CCOCC1 (stereo not given),-16.0%,28.2µM*,-10.0%,5.4%,-3.4%,3.7

# Source: PubChem BioAssay (National Center for Advancing Translational Sciences (NCATS))
